Hit rate of the full screen: of about 190,000 compounds, about 930 (0.49%) were called active.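 The calls were made as follows: active = z-score of insulin promoter reporter brightness in nuclei below -3 at 5 µM, with at least 500 cells counted; inconclusive = wells with under 500 cells, flagged as toxic or sparse; inactive = the rest.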 The list shows a part of the results. Entries with a potency or affinity are not part of this list.

This test can be described thus: insulin promoter down-regulators in MIN6 cells, imaging, high-content screening, mouse beta cells (AID 1628). To be noted: MIN6 insulin promoter GFP reporter, at 5 µM, active compounds read low.
On to `O=C(Nc1nc2ccccc2n1CCN1CCOCC1)c1ccc(COc2ccccc2Br)o1`, for which the z-score is -3.48 (active).
Consider `Cc1cccc(Oc2nccc(C(F)(F)F)c2C(=O)Nc2ccc(F)cc2F)c1`, for which the z-score was 3.57 (inactive).
Consider `CN(C)C(=O)C1C2NC(=S)N(c3cccc(Cl)c3)C1(C)Oc1ccc(Cl)cc12` (stereo unspecified), for which the z-score was 3.51 (inactive).
For `COc1ccc2c(c1)NC(c1ccc(N(C)C)cc1)c1cccn1-2` (stereo unspecified), the z-score was 12 (inactive).
To `COc1ccc(NC(=O)CSc2nnc(-c3cccs3)n2C)cc1OC` belongs 3.55 (inactive); to `Cc1cc(C)c2nc(NNC(=O)c3ccc(S(=O)(=O)N4CCc5ccccc5C4)cc3)sc2c1`, -5.92 (active).
`CCCCCCCCCCCC(=O)c1c(O)cccc1O`: the z-score is -0.04 (inactive).
Turning to `CC(=O)Oc1ccc2c(=O)c(-c3ccccc3)c(C)oc2c1`, the z-score was -0.21 (inactive).
Turning to `COc1ccc(CN2CCN(c3ccccn3)CC2)cc1OCc1ccccc1`, the z-score is -8.87 (active).
To `Cc1noc(C)c1CS(=O)(=O)c1ccc(Br)cc1` belongs 3.18 (inactive); to `Cc1nc(Cl)c2c(n1)NC1=C(O2)C(=O)CCC1`, -4.1 (active).
Take `COc1cc2nc(/C=C/c3ccc(N(C)C)cc3)sc2cc1SC`: the z-score is 15.9 (inactive).
To `Cc1cc(N2CCOCC2)ccc1/C=C1/SC(=O)NC1=O` belongs 1.71 (inactive); to `C=CCN1C(=O)/C(=C\C=C2\N(C)c3ccccc3C2(C)C)SC1=S`, 15.4 (inactive); to `CN1/C(=C\C=C(/C#N)C(=O)Nc2ccccc2F)C(C)(C)c2ccccc21`, 7.42 (inactive).
For the compound `Cc1sc2ncnc(Sc3ccccc3C(=O)Nc3ccc(Br)cc3)c2c1C`, the z-score was -5.49 (active).
Take `CN(C)c1ccc(/C=C2\SC(=S)N(Nc3ncc(C(F)(F)F)cc3Cl)C2=O)cc1`: the z-score was 4.86 (inactive).
To `CCCC1CC(=O)OC1(C)C(=O)CSc1n[nH]c(-c2ccccc2)n1` (stereo unspecified) belongs -5.89 (active).
Consider `CC1(C)Cc2c(C#N)c(SCCOc3ccccc3)nc(N3CCOCC3)c2CO1`, for which the z-score was -3.51 (active).
As to `CC1CC(=O)C2=C(C1)OC(N)=C(C#N)C2c1coc2ccccc2c1=O` (stereo unspecified), the z-score is 3.02 (inactive).
In the case of `Oc1[nH]c2c(Cl)cc(Cl)cc2c1N=NC(=S)NCC1CCCO1` (stereo unspecified), the z-score was -3.65 (active).
In the case of `COc1ccccc1/C=N/n1c(N)c(S(=O)(=O)c2cccs2)c2nc3ccccc3nc21`, the z-score was -3.63 (active).
To `CCc1cc(C(=O)Cc2cnn(-c3ccccc3)c2)c(O)cc1O` belongs 0.58 (inactive); to `COc1ccc(C2C(Oc3ccccc3C)C(=O)N2Cc2ccc(F)cc2)cc1OC` (stereo unspecified), -5.19 (active).
To `C/C(=N\NC(=O)c1cc(-c2ccccn2)nc2ccccc12)c1cccc([N+](=O)[O-])c1` belongs 4.2 (inactive); to `CC(C)(C)NS(=O)(=O)c1ccc(CCC(=O)NCc2ccc3c(c2)OCO3)cc1`, 0.89 (inactive); to `CN1/C(=C\C=C2/SC(=S)NC2=O)C(C)(C)c2ccccc21`, 13.4 (inactive).
As to `O=C1CCCC(O)=C1C=NCCc1ccccc1`, the z-score is 3.02 (inactive).
As for `N#Cc1ccc(-c2ccccc2)nc1SCC(=O)c1cccc(Cl)c1`, the z-score is 4.3 (inactive).
As for `Cc1cc(C)c2[nH]c(=O)c(CN(Cc3ccc4c(c3)OCO4)Cc3nnnn3C3CCCC3)cc2c1`, the z-score was -3.04 (active).
For the compound `Nc1c(C(=O)NCCc2ccccc2)sc2nc(N3CCOCC3)c3c(c12)CCCC3`, the z-score is -3.11 (active).
To `CCn1nnc2sc3c(c2c1=O)CCC(C)C3` (stereo unspecified) belongs 3.59 (inactive).
Consider `CCCCNC(=O)/C(C#N)=c1\s/c(=C\c2ccccc2OC(F)F)c(=O)n1CCCOC`, for which the z-score is 4.53 (inactive).
In the case of `O=C(c1ccc2c(c1)OCO2)N1CCCC(c2ccccc2)C1` (stereo unspecified), the z-score was -3.99 (active).
With `Cc1cc(C)nc(SCSc2nc(C)cc(C)n2)n1`, the z-score was 4.55 (inactive).
`COC(=O)c1cc2c(-c3ccccc3)c(C)c3ccccn3c-2c1C(=O)OC`: the z-score was 4.22 (inactive).
To `Cc1cc(NC(=O)c2cccc(S(=O)(=O)N3CCCCCC3)c2)n(-c2ccccn2)n1` belongs -3.67 (active); to `O=c1[nH]c2ccc(NS(=O)(=O)c3ccc([N+](=O)[O-])cc3)cc2[nH]1`, 2.55 (inactive); to `CCCCOc1ccc(-c2cc(C(F)(F)F)c(C#N)c(SCC(=O)O)n2)cc1`, 4.82 (inactive).
With `Cc1ccccc1NC(=O)c1cc(C(=O)c2cc(Cl)ccc2O)cn(-c2ccccc2C)c1=O`, the z-score is -3.14 (active).
To `O=c1ccc(NS(=O)(=O)c2ccccc2)cn1Cc1ccc(Cl)c(Cl)c1` belongs 4.35 (inactive); to `O=C(NNC(=O)c1cccnc1)NC12CC3CC(CC(C3)C1)C2`, -3.86 (active); to `O=c1oc2c3c4c(cc2c(C(F)(F)F)c1CCN1CCOCC1)CCCN4CCC3`, 7.75 (inactive).
For the compound `CC(=O)c1c(COC(=O)c2ccncc2)nc2ccccc2[n+]1[O-]`, the z-score was 4.18 (inactive).
In the case of `COc1ccc(C(c2nnnn2Cc2ccccc2)N2CCN(c3nc4ccccc4s3)CC2)cc1` (stereo unspecified), the z-score was -5.01 (active).
Consider `COc1ccc(C2C(C#N)=C(N)N(c3ncn[nH]3)C3=C2C(=O)CCC3)cc1` (stereo unspecified), for which the z-score is 1.75 (inactive).
As to `CC(=O)Oc1ccc2c(c1)Oc1cc(OC(C)=O)ccc1C21OC(=O)c2ccccc21`, the z-score was 15.3 (inactive).
`Cc1ccc(N2C(=O)c3cccc4c(N5CCN(C)CC5)ccc(c34)C2=O)c2cccnc12`: the z-score was 5.89 (inactive).
In the case of `CC(=O)n1c(C=Nc2ccccc2)c(O)c2ccccc21`, the z-score is 3.61 (inactive).
`CN1/C(=C\C(=O)C[n+]2ccc3ccccc3c2)C(C)(C)c2ccccc21`: the z-score was -4.73 (active).
To `O=C(COC(=O)c1cccs1)NC1CCCCC1` belongs -5.3 (active); to `CCN1CCC2(CC1)N=C(c1ccc(F)cc1)C(=S)N2`, 4.47 (inactive).
On to `CC(=O)c1cccc(NC(=O)c2c(F)c(F)c(F)c(F)c2F)c1`, for which the z-score was 0.06 (inactive).
To `O=S(=O)(c1cccs1)N1CCCc2ccccc21` belongs -3.97 (active).
For `Cc1ccc(S(=O)(=O)CCSc2nc(C)cc(C(F)(F)F)c2C#N)cc1`, the z-score was 10.9 (inactive).
To `CCCCN1C(=O)/C(=C/C=C2/CC(C)(C)CN2C)SC1=S` belongs 16.2 (inactive); to `COc1cccc(-n2nnc3c(=O)n(CC(=O)OCc4ccccc4)cnc32)c1`, 1.01 (inactive); to `FC(F)(F)c1cccc(N2CCN(Cc3cccnc3)CC2)c1`, -4.71 (active).
In the case of `NC(=O)c1cc2ccc(O)cc2oc1=NCc1ccccc1`, the z-score was 6.96 (inactive).
As to `Cc1n[nH]c(C)c1S(=O)(=O)N1CCCC(C(=O)N2CCN(c3ccc(Cl)cc3)CC2)C1` (stereo unspecified), the z-score was -3.2 (active).
As for `Cc1c(C(c2ccc([N+](=O)[O-])cc2)c2c(C)n(C)n(-c3ccccc3)c2=O)c(=O)n(-c2ccccc2)n1C`, the z-score was 4.14 (inactive).
To `CC1CN(c2oc(COc3ccc(Cl)cc3Cl)nc2C#N)CC(C)O1` (stereo unspecified) belongs -3.34 (active).
On to `CCN(CC)CCCC(C)Nc1c2ccc(Cl)cc2nc2ccc(OC)cc12` (stereo unspecified), for which the z-score is 12.4 (inactive).
To `CN(C)c1ccc(C(=O)c2ccc(N(C)C)c3ccccc23)cc1` belongs -5.22 (active).
As to `O=c1cc(O)c2c(=O)n(-c3ccccc3)c3c(c2o1)CCCCCC3`, the z-score was -4.17 (active).
To `COc1ccc2cc(/C(C)=N/NC(=S)Nc3cc(S(=O)(=O)N4CCOCC4)ccc3N3CCOCC3)ccc2c1` belongs -3.25 (active); to `Cc1cc(NC(=S)N(Cc2ccc(Br)cc2)Cc2ccc(C(=O)O)cc2)ccc1Cl`, 3.8 (inactive); to `COCCNC(=O)/C(=C/c1ccccc1Cl)c1ccccc1`, -5.46 (active).
With `CCC(C(=O)OCC(=O)Nc1cccc(S(=O)(=O)NC2=NCCCCC2)c1)c1ccccc1` (stereo unspecified), the z-score was 3.98 (inactive).
Take `Cc1cccc(NC(=O)C2CCCN(C(=O)NC3CCCCC3)C2)c1C` (stereo unspecified): the z-score was -3.03 (active).
In the case of `CCC(=O)c1ccc(O)c(OC)c1`, the z-score is -1.5 (inactive).
For `Cc1cc(C)nc(NC2=NCC(=O)N2c2ccc(Cl)cc2)n1`, the z-score was -3.4 (active).
With `O=C(Nc1ccc(N2CCN(C(=O)c3ccco3)CC2)c(Cl)c1)c1cc2ccccc2o1`, the z-score is -5.03 (active).
With `Clc1ccc2[nH]c3c(NCC4CCCO4)ncnc3c2c1` (stereo unspecified), the z-score is -4.6 (active).
For `COc1ccccc1NC(=O)Cn1cc(C(=O)c2ccco2)c2ccccc21`, the z-score was -4.69 (active).
In the case of `CC(=O)Nc1sc(/C(C#N)=C/c2ccc(Cl)c(Cl)c2)nc1-c1ccc(C)cc1`, the z-score is 17.4 (inactive).
For the compound `CC(C)OC(=O)c1c2c(n3ccccc13)C(=O)c1ccccc1C2=O`, the z-score is 11.7 (inactive).
Take `CC(C)C[C@@H]1NC(=O)[C@H](C(C)C)NC(=O)c2cc([N+](=O)[O-])cc(I)c2NCC[C@@H](C(N)=O)NC1=O`: the z-score was -5.69 (active).
Consider `O=C(c1csc2ccccc12)N1CCCCCC1`, for which the z-score is -4.36 (active).
To `O=C(Nc1ccc(C2CCCCC2)cc1)C1CCCN(c2ncccn2)C1` (stereo unspecified) belongs 3.77 (inactive); to `c1nc(N2CCNCC2)c2sc3nc(N4CCOCC4)c4c(c3c2n1)CCC4`, -3.71 (active); to `Cc1ccc(S(=O)(=O)N(C)c2ccc(C(=O)N3CCCCC3)cc2)cc1`, -5.08 (active).
Consider `N#C/C(=C/c1ccc(N2CCOCC2)o1)C(=O)Nc1ccccc1`, for which the z-score is 4.15 (inactive).
As to `O=C(CSc1oc(-c2ccco2)nc1S(=O)(=O)c1ccc(F)cc1)NCC1CCCO1` (stereo unspecified), the z-score was 0.69 (inactive).
To `Cc1cccc(OCCCCCn2ccnc2)c1C` belongs -4.58 (active); to `CCOC(=O)c1ccc(CSc2nnc(-c3ccncc3)n2N)cc1`, 3.8 (inactive); to `Cc1sc2nc(C3CC3)nc(NCCNS(=O)(=O)c3ccccc3)c2c1C`, -0.22 (inactive).
To `CC(=O)OCCCN1C(=O)c2ccc(Br)cc2C1=O` belongs 1.19 (inactive).
`COc1cc(C(=O)N/N=C(\c2ccccc2)c2ccccn2)cc(OC)c1OC`: the z-score is -3.93 (active).
To `CCc1cc(C(=O)OC)c(NC(=O)CC2Sc3ccc(C(F)(F)F)cc3NC2=O)s1` (stereo unspecified) belongs 3.33 (inactive).
Regarding `CCC(=O)OCC(=O)c1c(N)n(Cc2ccccc2)c(=O)n(C)c1=O`, the z-score was 3.29 (inactive).
Turning to `CCOC(=O)C1CCCN(CC(=O)Nc2c(C(=O)OC)[nH]c3ccc(C)cc23)C1` (stereo unspecified), the z-score was -3.29 (active).
For `CC(C)(C)NC(=O)N1CCC(CO)(Cc2ccccc2Cl)CC1`, the z-score was -3.59 (active).
In the case of `Cc1cccc2c(C(=O)N3CCN(C(=O)c4ccco4)CC3)cc(-c3cccc(Br)c3)nc12`, the z-score was -4.53 (active).
Consider `O=C(Oc1ccc2ccccc2c1)c1ccco1`, for which the z-score is -0.59 (inactive).
Regarding `CN(C)c1ccc(/C=C(/C#N)C(=O)NCc2ccccc2)o1`, the z-score was 16.1 (inactive).

The values are drawn from PubChem BioAssay AID1628 (Sanford-Burnham Center for Chemical Genomics, 2009).
